KCNH2 WT inh: KCNH2 (human, wildtype) channel inhibition; activity change, % at 1.84 µM; Q12809; U2OS, BacMam KCNH2, thallium flux FluxOr; stronger effect = lower value; hit rate 0.37% among 340,000;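 active = maximum activity change below -70%; inconclusive = maximum activity change between -70% and -50%; inactive = maximum activity change above -50%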; note: % is set by controls: 0 for no effect and ±100 for the full control effect
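U2OS cells transduced with wild-type KCNH2 virus are loaded with FluxOr dye for 45 min, and thallium flux is measured in kinetic reads before and after stimulation buffer. Rate constants are normalized to DMSO controls.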
KCNH2 3.1 block: KCNH2 3.1 (human) potassium channel inhibition. U2OS KCNH2 3.1, thallium flux FluxOr; stronger effect = lower value. activity change, % (tested at about 1.8 µM). hit rate 0.95% among 340,000;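 active = maximum activity change below -70%; inconclusive = maximum activity change from -70% to -50%; inactive = maximum activity change above -50%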;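 note: thallium influx rate constant from kinetic fluorescence after stimulation buffer; % is set by controls: 0 for no effect and ±100 for the full control effect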
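We transduce U2OS cells with the mutant 3.1 virus, culture them overnight, load FluxOr with Red40 quencher for 45 min, then add stimulation buffer and read kinetically for 2 min to derive a normalized rate constant.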
Glioma ERSR ind: inducers of ER stress response in human glioma cells. U87-MG GRP78 promoter luciferase reporter, 16 h. Potency, µM, for inactives: top-dose activation, most hits filed as activators. hit rate 0.02% among 420,000. AID 602332; active = well fitted activation curve with a large enough effect; inconclusive = small, poorly fitted or top-dose-only effect; inactive = no such curve, though single readings can be large or run the other way; note: potency is the fitted concentration of half-maximal effect; series mostly up to about 76 µM; % of control where 0% means no effect; nearly all actives have a fitted effect of over 35% in size
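Stably transfected U87-MG glioma cells carrying a GRP78-based luciferase sensor; 16 h compound incubation. Luminescence end-point read 10 min after Bright-Glo addition at room temperature.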
PTAP TSG101 blk: blocks PTAP/TSG101 interaction to inhibit HIV-1 budding; Fluorescence polarization, FITC-PTAP peptide / Tsg101 binding; Potency, µM (doses to about 115 µM), for inactives: top-dose activity change, negative = inhibition, most hits filed as inhibitors; 340,000 tested, under 10 active; active = well fitted inhibition curve with a large enough effect in the main read-out, with a control signal flat, not every such curve was filed as active; inconclusive = small, poorly fitted or top-dose-only effect, or effect the other way, or a change in a side signal; inactive = no such curve, though single readings can be large or run the other way; note: potency is the fitted concentration of half-maximal effect; % of control where 0% means no effect
Target sequence (Q99816 whole entry, looked up): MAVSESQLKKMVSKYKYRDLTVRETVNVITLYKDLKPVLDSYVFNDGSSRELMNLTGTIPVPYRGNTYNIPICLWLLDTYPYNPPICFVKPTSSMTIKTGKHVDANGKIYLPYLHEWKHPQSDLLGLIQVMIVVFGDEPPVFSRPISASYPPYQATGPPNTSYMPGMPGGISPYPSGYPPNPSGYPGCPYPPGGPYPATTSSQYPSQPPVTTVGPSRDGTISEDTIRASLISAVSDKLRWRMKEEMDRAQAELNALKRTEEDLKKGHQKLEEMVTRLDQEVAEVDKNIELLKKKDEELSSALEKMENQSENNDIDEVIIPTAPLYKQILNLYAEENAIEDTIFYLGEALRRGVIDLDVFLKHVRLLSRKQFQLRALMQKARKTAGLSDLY
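FP read-out: FITC-PTAP peptide, 50 nM final, binding Tsg101 binding domain, 10 uM final; 20 min, r.t.; 10 mM HEPES pH 7.5, 0.15 M NaCl, 0.01% Tween 20, 3 mM EDTA, 0.1 mM TCEP.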
TRPML1 inh: inhibitors of human TRPML1 channel; Q9GZU1; TRPML1-inducible cells, Ca2+ dye fluorescence, FDSS; stronger effect = lower value; inhibition of EC80 agonist-evoked calcium signal; activity change, negative = inhibition, % (concentration not given with the values); hit rate 0.02% among 390,000; AID 624415; in the data active = activity change below about -50%; inconclusive = between about -30% and that limit;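 note: stimulus is agonist 54-4 at its EC80 concentration; % is set by controls: 0 for no effect and ±100 for the full control effect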
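Tet-induced TRPML1-DL cells loaded with Ca8 no-wash calcium dye were read kinetically on FDSS. Compound addition was followed by EC80 agonist 54-4 (4 uM final); inhibition was read over 110 s.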
TRPML1 ag: human mucolipin-1 channel agonism; Q9GZU1; TRPML1-expressing cells, Ca2+ dye fluorescence, FDSS; activation, % (concentration not given with the values); hit rate 0.12% among 410,000; in the data active = activation above about 50%; inconclusive = mostly about 30% to 49%; note: 0% is about no effect
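Tetracycline-induced TRPML1-DL cells are seeded and incubated overnight before loading with a no-wash Ca2+ dye and quencher. Agonist activity is taken from the 110 s fluorescence read following compound pin-transfer on an FDSS, before EC80 54-4 challenge.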
An asterisk follows results filed as active; ? = inconclusive; . = no result given. Compounds with a hit are over-represented: about 1% of the library has one in this group of screens.

SMILES	KCNH2 WT inh	KCNH2 3.1 block	Glioma ERSR ind	PTAP TSG101 blk	TRPML1 inh	TRPML1 ag
COc1ccc(C[C@@H]2CN3C(=NC[C@@H]3Cc3ccc(O)cc3)N2C[C@H](C)NC(=O)CCC2CCCCC2)cc1	-89.4*	13.3	-0.2%	-1.1%	17.0	0.3
Cc1onc(-c2c(F)cccc2Cl)c1C(=O)NNC(=O)C1CCN(Cc2ccccc2)CC1	22.2	-102.5*	-3.5%	-2.8%	-1.1	-0.3
COc1cccc(CNC(=O)Cc2ccc(-c3ccccc3)cc2)c1	0.0	-6.7	-7.8%	6.3%	12.6	2.4
Cc1ccc(C(=O)Nc2cnn(-c3ccc(C(=O)NCc4nc(-c5ccccc5)n[nH]4)cc3)c2)c(C)c1	.	.	-3.4%	.	.	.
CCN1C(=S)SC(=O)C1=C1C=C(C)OC(C)=C1	-10.7	0.4	-1.0%	-10.8%	-19.7	0.8
COc1cc(OC)c(OC)cc1CN1CCOc2ccc(CN3CCN(C(C)=O)CC3)cc2C1	.	.	-4.6%	.	.	.
CC(Oc1ccc(Br)cc1)C(=O)N1CCN(c2ccccn2)CC1 (stereo not drawn)	-8.2	12.5	-4.4%	-3.3%	-1.1	0.6
CCC(=O)Nc1ccc(Nc2ccccc2)cc1	-82.4*	2.2	-4.5%	-4.0%	22.7	-0.7
CCCn1c(N)c(N(CCOC)C(=O)COC(=O)c2ccccc2NCCO)c(=O)[nH]c1=O	-6.4	-192.4*	-0.4%	0.0%	77.1	-0.6
CNCc1c(OCc2ccc(F)cc2)ccc2ccccc12	9.7	7.8	-3.0%	-4.2%	6.0	-0.3
O=C(NCC(=O)N1CCCCC1)c1sc2ccccc2c1Cl	3.2	24.4	0.0%	-0.7%	-3.9	0.0
Cc1c(Cl)cccc1NC(=O)CNC(=O)Cc1c[nH]c2ccccc12	-6.0	-4.2	-4.9%	-2.3%	-4.4	-0.7
C[n+]1ccc(/C=C/c2ccc([N+](C)(C)C)cc2)c2ccccc21	.	.	-8.2%	.	.	-0.7
Cc1ccc(C(=O)Nc2ccnc(-c3cccnc3)n2)cc1	-8.2	-109.3*	7.9%	0.0%	22.8	3.5
COc1ccc(/C=N/NC(=O)c2ccc(CN3c4cccc5cccc(c45)S3(=O)=O)cc2)cc1	13.8	-20.6	-0.5%	-0.7%	-10.8	0.2
COCC(=O)Nc1cc(C(=O)N2CCc3c([nH]c4ccccc34)C2)cc2nc(-c3ccccc3)n(C)c12	.	.	-2.5%	.	.	.
O=C(Nc1ccc(CN2CCCCC2)cc1)c1sc2ccccc2c1Cl	-2.5	-100.1*	3.9%	-0.1%	63.9	0.6
OCCCNCc1cc2cc3c(cc2nc1N1CCN(c2cccc(Cl)c2)CC1)OCO3	.	.	-1.3%	.	.	.
COc1ccccc1NC(=O)CN1CCN(CC(=O)Nc2ccc(F)cc2F)CC1	-10.0	-86.4*	1.6%	-1.9%	57.4	1.0
CN(CCc1ccccc1)C(c1cc2ccccc2o1)c1nnnn1C(C)(C)C (stereo not drawn)	.	.	.	.	.	69.8*
O=C(NC1c2ccccc2Oc2ccccc21)c1ccc([N+](=O)[O-])cc1	?	-100.5*	-2.1%	-2.7%	13.6	2.6
COC(=O)C1Cc2c([nH]c3ccccc23)C2(CCN(Cc3ccccc3)CC2)N1 (stereo not drawn)	-40.0	-81.2*	-2.4%	0.5%	-4.3	17.9
COc1cc(N)c(Cl)cc1C(=O)OCCCN1CCCCC1	.	.	0.1%	.	.	.
CC(C)CCN(N=O)[C@@H](Cc1ccccc1)CN(N=O)[C@@H](Cc1ccccc1)CN(C)N=O	-16.1	-112.7*	-3.1%	-1.2%	12.5	4.0
Fc1ccc(CN2CCN(c3ncnc4scc(-c5ccc(F)cc5)c34)CC2)cc1	25.9	-22.6	-4.9%	2.4%	-12.5	-0.4
SMILES	KCNH2 WT inh	KCNH2 3.1 block	Glioma ERSR ind	PTAP TSG101 blk	TRPML1 inh	TRPML1 ag
CCCc1ncc(C(O)c2cccc(OC)c2OC)n1C (stereo not drawn)	-22.4	5.4	-3.7%	-0.6%	2.7	0.3
O=C(Cc1ccc(F)cc1)NCCc1ccccc1	-5.0	?	-1.1%	-5.7%	14.3	-0.3
COC(=O)c1cccc(C(=O)N2CCc3c(C(=O)OC)c(OCc4ccccn4)cc(=O)n3CC2)c1	.	.	-5.2%	.	.	.
CCOC(=O)C1(CCc2ccccc2)CCN(Cc2cc(OC)c(OC)cc2OC)CC1	-11.4	-98.6*	-1.0%	-4.1%	-3.8	-0.3
Cc1ccc2c(c1)CN(CCC(=O)NCc1cc(C)n(C)n1)CC(C)O2 (stereo not drawn)	.	.	-5.4%	.	.	.
CCCCCCCCCCCCCCCC(=O)O[C@@H]1CC(C)=C(\C=C/C(C)=C\C=C/C(C)=C\C=C\C=C(C)\C=C\C=C(C)\C=C\C2=C(C)C[C@@H](OC(=O)CCCCCCCCCCCCCCC)CC2(C)C)C(C)(C)C1	.	.	-2.1%	.	.	.
COCCSc1ccccc1C(=O)N1CCOCC1	-3.8	-85.6*	-5.0%	-3.4%	-17.2	-0.1
Cn1c(SCC2CCCO2)nnc1C1CCN(Cc2ccc(-c3cccc(Cl)c3)o2)CC1 (stereo not drawn)	.	.	-2.8%	.	.	.
Cc1cc(NC(=O)CN(C)CC(=O)Nc2ccc(Cl)c(C(F)(F)F)c2)no1	-6.7	-2.4	-6.6%	-12.6%	22.4	1.9
COc1ccc(/C=C(/NC(=O)c2ccccc2)C(=O)NCCCn2ccnc2)cc1OC	3.5	-33.8	-1.9%	-3.7%	15.1	-0.2
COC(=O)[C@H](Cc1ccccc1)N(C)S(=O)(=O)c1cccc(S(=O)(=O)N(C)[C@@H](Cc2ccccc2)C(=O)OC)c1	1.8	-16.4	-4.2%	-2.0%	23.4	3.3
CCc1cccc2c1Sc1ccccc1CC2N1CCNCC1 (stereo not drawn)	1.6	-76.7*	-12.0%	-3.0%	-4.2	0.3
OCc1c(OCc2cccc(F)c2)ccc2ccccc12	-2.8	-81.5*	6.4%	-8.4%	.	.
CCCCN1CC(=O)N2[C@H](c3ccc(Cl)cc3)[C@@H]3C(=O)N(CC)C(=O)[C@@H]3[C@]2(C)C1=O	0.5	-114.9*	-2.8%	-1.2%	4.1	-0.4
CN([C@@H](C(=O)OC(C)(C)C)c1ccccc1)S(=O)(=O)c1cccc(S(=O)(=O)N(C)[C@@H](C(=O)OC(C)(C)C)c2ccccc2)c1	-3.7	3.2	-4.6%	-6.2%	-19.1	70.5*
Cc1ccc(S(=O)(=O)N/N=C/c2ccc(OCC(=O)N3CCOCC3)cc2)cc1	-0.4	-72.4*	2.8%	0.9%	-2.5	2.8
O=C(O)c1ccc2noc(-c3ccccc3)c2c1	-3.4	-2.8	-2.1%	-5.5%	8.2	-0.5
CSc1ncccc1C(=O)NCC1Cc2cc(-c3cnccn3)ccc2O1 (stereo not drawn)	.	.	-3.8%	.	.	.
CC(C(O)c1ccc(O)cc1)N1CCC(Cc2ccccc2)CC1 (stereo not drawn)	53.0	-88.3*	-5.6%	-2.8%	15.3	0.4
COc1cc(=O)n2c(c1C(=O)N(C)Cc1nonc1C)CCN(C(=O)c1cc(C)cc(C)c1)CC2	.	.	7.3%	.	.	.
COc1ccc(NC(=O)c2coc3ccccc23)cc1OC	-341.0*	-4.7	1.2%	-4.6%	-1.8	-0.5
COc1ccc(C(=O)CCN2CCN(c3ccc(OC)cc3)CC2)cc1	15.1	-70.9*	-13.6%	-0.2%	28.2	1.7

High-throughput results from PubChem BioAssay.
